Inconclusive results are not listed. Active and inactive are the calls of the source. How the source made its calls, unless noted: active means hit-call score of the fitted dose curve at least 0.9, where 1 is the maximum; inconclusive means response in the unintended direction; inactive means score below 0.9.

The record followed here is PubChem BioAssay (EPA / NIEHS).

A short description of experiment [1]: TOX21_p53_BLA_p2_viability: Viability Assessment in the Tox21 HCT-116 p53 Agonism Beta-lactamase Assay, Phase 2 (AID 2283591).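 Further: compound exposure lasted 16 h at 37 °C; actives lower the ATP signal meaning cytotoxicity.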 An outline of the steps: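 HCT-116 p53-bla cells (4000/well) rested 5 h at 37C, then received compounds in DMSO (217-fold dilution) for 16 h at 37C, 5% CO2. After the CCF4 read, CellTiter-Glo was added; ATP luminescence was read after 30 min at room temperature.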

Experiment [2] has as its target Cellular tumor antigen p53 (Homo sapiens) (UniProt P04637). Put plainly: TOX21_p53_BLA_p2_ratio: Tox21 HCT-116 p53 Agonism Beta-lactamase Assay, Ratio, Phase 2 (AID 2283592). In short, it runs like this:
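Read-out is the blue/green (460/530 nm, 405 nm excitation) ratio after 2 h CCF4-AM loading, fitted as gain versus DMSO. Compounds, pinned at 217-fold dilution from DMSO stocks, stayed 16 h on HCT-116 beta-lactamase reporter cells seeded 5 h earlier.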

Experiment [3] is described as follows: TOX21_p53_BLA_p3_viability: Viability Assessment in the Tox21 HCT-116 p53 Agonism Beta-lactamase Assay, Phase 3 (AID 2283593).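 Further: cells exposed to compound for 16 h before reading.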 An outline of the steps:
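HCT-116 cells (4000/well) rested 5 h at 37C, then got DMSO compounds by pin tool (217-fold dilution) for 16 h at 37C, 5% CO2. After the bla read, CellTiter-Glo was added and luminescence read at 30 min, room temperature.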

For experiment [4], the target named is Cellular tumor antigen p53 (Homo sapiens) (UniProt P04637). Put plainly: TOX21_p53_BLA_p3_ratio: Tox21 HCT-116 p53 Agonism Beta-lactamase Assay, Ratio, Phase 3 (AID 2283596). An outline of the steps: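 Cells were seeded at 4000/well, rested 5 h at 37C, then dosed with DMSO compound solutions (217-fold dilution) for 16 h. CCF4-AM substrate was loaded for 2 h at room temperature, and the 460/530 nm emission ratio was fitted for gain of signal versus DMSO.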
Sequence of Cellular tumor antigen p53 (Homo sapiens) (P04637 whole entry, looked up): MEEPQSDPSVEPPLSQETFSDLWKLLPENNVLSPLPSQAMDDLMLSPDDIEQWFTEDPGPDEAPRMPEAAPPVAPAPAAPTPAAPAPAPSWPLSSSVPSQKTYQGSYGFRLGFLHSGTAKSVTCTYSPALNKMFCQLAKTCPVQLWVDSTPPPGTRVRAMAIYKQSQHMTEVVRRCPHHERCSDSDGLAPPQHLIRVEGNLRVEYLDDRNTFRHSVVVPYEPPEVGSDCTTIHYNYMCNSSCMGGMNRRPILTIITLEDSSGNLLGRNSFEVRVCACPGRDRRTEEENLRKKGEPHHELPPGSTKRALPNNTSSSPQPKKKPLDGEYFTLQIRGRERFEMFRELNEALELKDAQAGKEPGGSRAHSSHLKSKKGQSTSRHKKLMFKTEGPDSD

For experiment [5] the target is unchanged. As to the kind of experiment: TOX21_p53_BLA_p5_ratio: Tox21 HCT-116 p53 Agonism Beta-lactamase Assay, Ratio, Phase 5 (AID 2283599). In short, it runs like this: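 HCT-116 cells carrying a p53-inducible beta-lactamase reporter were seeded at 4000 cells/well and dosed after 5 h with compound in DMSO (217-fold dilution). After 16 h at 37C, CCF4-AM substrate was added for 2 h, and the 460/530 nm emission ratio was scored as gain-of-signal versus DMSO.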

The target is the same in experiment [6]. As to the kind of experiment: TOX21_p53_BLA_p4_ratio: Tox21 HCT-116 p53 Agonism Beta-lactamase Assay, Ratio, Phase 4 (AID 2283601). In short, it runs like this:
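HCT116 cells carrying an inducible beta-lactamase reporter were plated at 4000 cells/well, rested 5 h, then exposed to compounds in DMSO (217-fold dilution) for 16 h at 37C. CCF4-AM substrate was loaded 2 h at room temperature; 460/530 nm emission ratio scored gain-of-signal versus DMSO.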

Experiment [7] addresses Thyroid hormone receptor alpha (Rattus norvegicus) + Thyroid hormone receptor beta (Rattus norvegicus) (UniProt P18113+P63059). Put plainly: TOX21_TR_LUC_GH3_Antagonist_Followup: Tox21 GH3 Thyroid Hormone Receptor Antagonism Luciferase Follow-Up Assay (AID 2283942). An outline of the steps:
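In a GH3 luciferase reporter line, test chemicals spanning 92 uM to 5nM final are co-incubated 24 h with 1.0 nM T3. Activity is expressed as relative luminescence units and analysed relative to DMSO.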

For another experiment, the target named is THRA (gene 7067) (UniProt P10827). As to the kind of experiment: TOX21_TRA_COA_Antagonist_Followup_ratio: Tox21 Thyroid Hormone Receptor alpha Antagonism through Coactivator Recruitment Follow-Up Assay, Ratio (AID 2283953). An outline of the steps:
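We measured antagonism of T3-type coactivator recruitment using a TR-FRET ratio (emission 520 and 495 nm) between a Tb-labelled anti-GST antibody on TRα LBD (2.5 nM) and SRC-2 peptide (200 nM). Activity was scaled between DMSO and T3 wells.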

The target of experiment [8] is THRB (gene 7068) (UniProt P10828). Put plainly: TOX21_TRB_BLA_Antagonist_Followup_ratio: Tox21 Thyroid Hormone Receptor beta Antagonism Beta-lactamase (BLA) Follow-Up Assay, Ratio (AID 2283958). An outline of the steps: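 Using charcoal-stripped 2% FBS medium, human TRβ-LBD/GAL4 reporter HEK293T cells received test compounds for 18 h. The endpoint is the cleaved-to-uncleaved substrate ratio (460/530 nm).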
Sequence of THRB (gene 7068) (P10828 whole entry, looked up, the tested form may be a part): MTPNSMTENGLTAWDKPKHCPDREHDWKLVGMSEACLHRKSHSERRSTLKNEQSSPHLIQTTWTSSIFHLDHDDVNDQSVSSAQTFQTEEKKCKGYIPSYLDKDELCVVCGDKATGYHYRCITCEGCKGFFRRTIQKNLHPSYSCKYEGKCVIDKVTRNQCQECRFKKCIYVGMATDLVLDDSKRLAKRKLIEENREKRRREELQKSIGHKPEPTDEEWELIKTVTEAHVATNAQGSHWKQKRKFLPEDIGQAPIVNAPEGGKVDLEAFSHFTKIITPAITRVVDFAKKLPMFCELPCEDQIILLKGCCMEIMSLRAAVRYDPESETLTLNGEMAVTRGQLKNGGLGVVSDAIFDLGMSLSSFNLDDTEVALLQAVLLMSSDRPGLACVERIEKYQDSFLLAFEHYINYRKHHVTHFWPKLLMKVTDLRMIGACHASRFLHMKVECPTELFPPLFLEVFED

Experiment [9] has the same target. As to the kind of experiment: TOX21_TRB_COA_Antagonist_Followup_ratio: Tox21 Thyroid Hormone Receptor beta Antagonism through Coactivator Recruitment Follow-Up Assay, Ratio (AID 2283967). In short, it runs like this: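 Coactivator (SRC-2) recruitment to purified GST-TRβ ligand-binding domain is monitored by terbium-to-fluorescein energy transfer, emission ratio 520:495 nm. DMSO wells define 0% and T3 wells 100% activity.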

Experiment [10] is described as follows: TOX21_TR_RXR_BLA_Antagonist_Followup_viability: Viability Assessment in the Tox21 Thyroid Hormone Receptor beta Retinoid X Receptor alpha (RXRa) Antagonism Beta-lactamase (BLA) Follow-Up Assay (AID 2283979). In short, it runs like this:
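RXRa-UAS-bla HEK293T cells seeded 2,500/well in phenol red-free DMEM with 2% charcoal-stripped FBS, attached 5 h, then exposed to compounds at 11 concentrations in triplicate for 16 h at 37C/5% CO2. Viability read by CellTiter-Glo ATP luminescence; bidirectional fit versus DMSO.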

Experiment [11] in a line: TOX21_p53_BLA_p5_viability: Viability Assessment in the Tox21 HCT-116 p53 Agonism Beta-lactamase Assay, Phase 5 (AID 2283600). In short, it runs like this:
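Viability came from CellTiter-Glo ATP luminescence, read after 30 min at room temperature. Before this, HCT-116 p53-bla cells (4000/well) had 16 hours of compound exposure at 37C, with DMSO stocks diluted 217-fold on transfer.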

Experiment [12] in a line: CCTE_Harrill_HTTr_Viability_MCF7: CCTE's 6-hour Cell Viability Assessment for the High-Throughput Transcriptomics (HTTr) Platform, in MCF-7 cells cultured in DMEM + 10% fetal bovine serum, Harrill Lab (AID 2284010; active means hit-call score of the fitted dose curve at least 0.9, where 1 is the maximum; inactive means score below 0.9). In short, it runs like this: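 Eight-point concentration series, six-hour exposure. Propidium iodide exclusion imaged to assess membrane integrity as a cytotoxicity readout; bidirectional fitting was done with DMSO as negative control and activity baseline.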

Experiment [13] can be described thus: CCTE_Harrill_HTTr_Apoptosis_MCF7: CCTE's 6-hour Apoptosis Assessment for the High-Throughput Transcriptomics (HTTr) Platform, in MCF-7 cells cultured in DMEM + 10% fetal bovine serum, Harrill Lab (AID 2284011; active means hit-call score of the fitted dose curve at least 0.9, where 1 is the maximum; inactive means score below 0.9). An outline of the steps: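 High-content imaging of CellEvent Caspase 3/7 Green signal follows a six-hour exposure, with eight concentrations per chemical. MCF-7 cells grown in DMEM plus 10% fetal bovine serum; activity fitted in both directions against DMSO.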

Sequence of THRA (gene 7067) (P10827 whole entry, looked up, the tested form may be a part): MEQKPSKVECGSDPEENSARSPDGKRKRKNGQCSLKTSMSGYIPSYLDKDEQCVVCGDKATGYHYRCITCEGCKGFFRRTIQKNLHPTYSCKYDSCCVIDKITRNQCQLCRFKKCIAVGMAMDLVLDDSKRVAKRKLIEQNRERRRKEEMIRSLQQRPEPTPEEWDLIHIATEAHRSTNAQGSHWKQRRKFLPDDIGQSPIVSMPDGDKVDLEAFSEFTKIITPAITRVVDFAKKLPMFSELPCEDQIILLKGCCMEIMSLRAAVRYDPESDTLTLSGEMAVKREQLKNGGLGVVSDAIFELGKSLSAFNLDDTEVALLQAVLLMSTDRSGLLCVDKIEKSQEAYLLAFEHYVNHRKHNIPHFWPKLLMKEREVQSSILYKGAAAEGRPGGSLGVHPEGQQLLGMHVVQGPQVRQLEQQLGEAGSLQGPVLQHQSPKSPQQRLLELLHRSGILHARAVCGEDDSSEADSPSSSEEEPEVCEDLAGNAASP

With `CCCCC(C)C(=O)O` (configuration not stated), the call in experiment [1], in experiment [2], in [3], in experiment [4], in experiment [5] and in experiment [6] was inactive.
Broadly, the AC50 is the concentration giving half of the maximal activity seen. Take `CC(=O)Nc1ccn(C2COC(COC(=O)c3ccccc3)O2)c(=O)n1` (configuration not stated): the result (in experiment [1]; in experiment [3]; in experiment [5]; in [6]; in [7]; with THRA (gene 7067)) was inactive. The result (with THRB (gene 7068) [8]; in the experiment with THRB (gene 7068) [9]; in experiment [10]) was inactive. Also, the AC50 in experiment [2] was 5.44 µM (active); in experiment [4], 11.7 µM (active).
As to `CC(=O)N[C@@H](CS)C(=O)O`, the compound was classed as inactive in experiment [1], in experiment [2], in experiment [3], in experiment [4], in experiment [5] and in [6].
With `COc1cccc(Br)c1`, the outcome in experiment [1], in [2], in experiment [3], in experiment [4], in experiment [5] and in experiment [6] was inactive.
For `COc1cc(OC)c(C(=O)CCCN2CCCC2)c(OC)c1`, the outcome in experiment [1], in experiment [2], in experiment [3], in experiment [4], in experiment [5] and in experiment [11] was inactive. In addition, the result in [6], in experiment [12] and in experiment [13] was inactive.
In the case of `Nc1ccc(S(=O)(=O)Nc2ccccn2)cc1`, the call in experiment [1], in experiment [2], in experiment [3], in experiment [4], in experiment [5] and in experiment [6] was inactive.
On to `Cc1cc(O)c2ccccc2c1O`, for which the compound was classed as inactive in experiment [1], in experiment [2], in experiment [3], in experiment [4], in experiment [5] and in experiment [6].
On to `CC(=O)c1sc(C)nc1C`, for which the compound was called inactive in [1], in experiment [2], in experiment [3], in experiment [4], in [5] and in experiment [6].
Consider `CCC1(CO)COCOC1`, for which the compound was called inactive in experiment [1], in experiment [2], in experiment [3], in [4], in experiment [5] and in [6].
As to `O=C1c2ccccc2C(=O)c2cc(O)ccc21`, the result in experiment [1], in [3], in experiment [4] and in [5] was inactive. Moreover, the AC50 in experiment [2] is 37.8 µM (active); in experiment [6], 42.5 µM (active).
As to `O=C1CCC(=O)N1CO`, the compound was called inactive in experiment [1], in [2], in experiment [3], in [4], in [5] and in experiment [6].
Take `CN1CCN(c2c(F)cc3c(=O)c(C(=O)O)cn(CCF)c3c2F)CC1`: the outcome in experiment [1], in experiment [2], in experiment [3], in experiment [4], in experiment [5] and in [6] was inactive.
Regarding `Cc1ccc([N+](=O)[O-])c(N)c1`, the compound was called inactive in [1], in experiment [2], in experiment [3], in [4], in [5] and in [6].
Consider `CC(=O)OC1CCC(C(C)(C)C)CC1` (configuration not stated), for which the compound was called inactive in [1], in [2], in experiment [3], in experiment [4], in [5] and in experiment [6].
